For 40 compounds, growth results are on record in PubChem BioAssay (NCI).

Compounds without any hit were thinned out: in the full panel of roughly 83,000, 20% have a hit.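 A percent growth of 40 corresponds to 60% growth inhibition; 0 means no net growth; -100 means all cells died. Active threshold: below 10.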 Unmarked numbers belong to inactive results. Activity calls are given as the source filed them.

In the test the test system is NCI-H226 lung. The experiment in a line: NCI-60 one-dose screen, 48 h (100 = growth as untreated, 0 = no growth, -100 = all killed). Conditions: 10 µM unless noted. On the procedure: Growth inhibition of the NCI-H226 human Non-Small Cell Lung tumor cell line is measured as a screen for anti-cancer activity. Cells are grown in 96 well plates and exposed to the test compound for 48 hours. Compounds are tested at a single concentration, which is 10^-5 M for most compounds. The reported endpoint is percent growth (GI% or GIPRCNT), where numbers from 0 - 100% represent growth inhibition, and numbers from -100% - 0 represent cell death. For example, a value of 40 represents 60% growth inhibition. A value of 0 means no net growth occurred over the course of the experiment. A value of -40 indicates 40% of cells at the beginning of the experiment died by the end of the experiment. A value of -100 means all cells are dead at the end of the experiment.
NCI-60 Human Tumor Cell Lines Screen was performed using the standard one-dose NCI protocol, which is described in more detail at https://dtp.cancer.gov/discovery_development/nci-60/default.htm.
Compounds with GIPRCNT values below 10 were considered active. Activity score was based on GIPRCNT using the following formula: […]
Score is 0 for GIPRCNT values of 100 or above, 50 for GIPRCNT values of 0, and 100 for GIPRCNT values of -100.
On to `O=P(O)(c1ccccc1)c1ccccc1I`, for which the growth was 90%.

Turning to `CC(=O)OC[C@]12CC[C@@H](/C(C)=N/O)[C@@H]1[C@H]1CC[C@@H]3[C@@]4(C)CCCNC(C)(C)[C@@H]4CC[C@@]3(C)[C@]1(C)CC2`, the growth was 88.5%.

With `CN1CCN(CC#CCn2c3c(c4ccccc42)C[C@]2(C)[C@H]4CC[C@@H]5[C@H]6[C@H]7OC(=O)[C@@]6(CCC7(C)C)CC[C@@]5(C)[C@]4(C)CC[C@H]2C3(C)C)CC1`, the growth is 91.6%.

Consider `COC(=O)[C@]12CC[C@@H](C(C)=O)[C@@H]1[C@H]1CC[C@@H]3[C@@]4(C)C/C(=C/c5cccnc5)C(=O)C(C)(C)[C@@H]4CC[C@@]3(C)[C@]1(C)CC2`, for which the growth is 48.1%.

Consider `COc1cnc2c(c1)C(=O)c1c-2n(CCCNC(C)C)c(=O)c2cc([N+](=O)[O-])ccc12`, for which the growth is -58.8% (active).

Take `COc1ccccc1-n1cnc(N)c1C(=O)c1cc(OC)c(OC)c(OC)c1`: the growth was 56.7%.

Turning to `C=COCCCCCCCCCCCCCCCCCC`, the growth was 104%.

As for `CC(C)(C)c1ccc(OP(=S)(N/N=C/c2ccccc2O)Oc2ccc(C(C)(C)C)cc2)cc1`, the growth is 58.6%.

For `CCCNc1nc(N(C)O)nc(N(C)O)n1`, the growth was 62.9%.

With `O=C1C=C(C(O)c2ccc(O)cc2)C(=O)c2ccccc21` (stereo not given), the growth is 112%.

`O=C1/C(=C\c2ccco2)SC(=S)N1CCc1ccc(O)cc1`: the growth is 101%.

`Oc1cccc2oc(=S)[nH]c12`: the growth is 106%.

As for `Cn1c(=O)c2c(ncn2CCC(=O)Nc2ccc(F)cc2)n(C)c1=O`, the growth was 109%.

With `C=C(C)[C@@H]1CC[C@]2(c3nnc(-c4ccncc4)o3)CC[C@]3(C)[C@H](CC[C@@H]4[C@@]5(C)CCC(=O)NC(C)(C)[C@@H]5CC[C@]43C)[C@@H]12`, the growth is 87.8%.

For `C[C@@H]1CCCCCCCCC[C@H](O)C(=O)C[C@@H](SC[C@@H](O)C(=O)O)C(=O)O1`, the growth was 102%.

As to `Cc1ccc(C)c2c1CCC2C(C)C` (stereo not given), the growth was 98.6%.

Consider `CCN1CCN(C(=O)[C@]23CCC(C)(C)C[C@@H]2C2=CC[C@@H]4[C@@]5(C)C/C(=C/c6ccncc6)C(=O)C(C)(C)[C@@H]5CC[C@@]4(C)[C@]2(C)CC3)CC1`, for which the growth was -42.8% (active).

With `Cc1cc(Cl)nc(N(CCNc2ccnc3cc(Cl)ccc23)Cc2ccco2)n1`, the growth was 70.3%.

`O=C(NCN1C(=O)c2cccc3cccc(c23)C1=O)N1CCC(Cc2ccccc2)CC1`: the growth is 96.7%.

On to `CCNCCCn1c2c(c3ccc([N+](=O)[O-])cc3c1=O)C(=O)c1cc(OC)cnc1-2`, for which the growth is -44% (active).

With `CCc1ccc(-c2ccc(Nc3ccccc3)nn2)cc1S(N)(=O)=O`, the growth is 86.8%.

As to `COC(=O)[C@@H]1[C@H]2C[C@H]3c4[nH]c5cc(OC)ccc5c4CCN3C[C@@H]2C[C@H](OC(=O)/C=C/c2ccnc(OC)c2)[C@H]1OC`, the growth is 89.3%.

For the compound `COc1ccc(C2(Cl)c3ccccc3N(c3ccccc3)c3ccccc32)cc1`, the growth was -27.8% (active).

For `CN(C)c1ccc(C(=O)c2ccc(N(C)C)c(N)c2)cc1N`, the growth was 75.6%.

As to `COc1ccc(-n2c(/C=C/c3ccc(O)c(OC)c3)cc(/C=C/c3ccc(O)c(OC)c3)nc2=O)cc1`, the growth is 70.7%.

`C=C(C)[C@@H]1CC[C@]2(C(=O)OC)CC[C@]3(C)[C@H](CC[C@@H]4[C@@](C)(CC/C(N)=N/O)[C@H](C(=C)C)CC[C@]43C)[C@@H]12`: the growth was 97.2%.

On to `C=C(C)[C@@H]1CC[C@]2(C(=O)NNC(=O)c3cccnc3)CC[C@]3(C)[C@H](CC[C@@H]4[C@@]5(C)CCCNC(C)(C)[C@@H]5CC[C@]43C)[C@@H]12`, for which the growth was 83.2%.

As to `COC(=O)[C@]12CC[C@@H](C)[C@H](C)[C@@H]1C1=CC[C@@H]3[C@@]4(C)C[C@@H](OC(C)=O)[C@H](O)[C@@](C)(CO)[C@@H]4[C@H](O)C[C@@]3(C)[C@]1(C)CC2`, the growth was -48.6% (active).

`NS(=O)(=O)c1ccc(CCNC(=O)/C=C/c2ccc(Cl)cc2)cc1`: the growth is 107%.

On to `O=C1CN(c2ccccc2)C(=O)C1C(=O)Nc1ccc(Cl)c(Cl)c1` (stereo not given), for which the growth is 41.6% [100 µM].

Regarding `CCC1C(=O)COC1=O` (stereo not given), the growth is 100%.

For the compound `Cc1[c-]onc1C.Cc1[c-]onc1C.[Ag].[Ag].[NH-]S(=O)(=O)c1ccc(N=Nc2cc(N=Nc3ccc(S([NH-])(=O)=O)cc3)c3c(NC(=O)C(Cl)Cl)cccc3c2OC(=O)C(Cl)Cl)cc1`, the growth is 94.8%.

On to `NC1(N)C=CC2=C(C=C1)C1(N)C3=C(C=CC(N)(N)C=C3)N2C2(N)C3=C(C=CC(N)(N)C=C3)N1C1=C2C=CC(N)(N)C=C1`, for which the growth was 97.7%.

Take `Cc1cc(C)nc(NC(N)=NCCc2ccccc2)n1`: the growth is 52.6%.

Take `c1ccc(-c2nc(Nc3ccc(-c4nc5ccccc5[nH]4)cc3)nc(N3CCOCC3)n2)cc1`: the growth is -19.3% (active).

For the compound `Cc1cc(C=O)c(C)c2c1[nH]c1ccccc12`, the growth was -21.9% (active).

As for `C=C(C)[C@@H]1CC[C@]2(/C=N/Nc3ccncc3)CC[C@]3(C)[C@H](CC[C@@H]4[C@@]5(C)CCCNC(C)(C)[C@@H]5CC[C@]43C)[C@@H]12`, the growth was 87.7%.

For `COc1cc(-c2cc3ncccc3c3[nH]c(=O)c4cccnc4c23)cc(OC)c1OC`, the growth was 28.3%.

Take `Cc1cc(N=O)cc(C(C)(C)C)c1O`: the growth was 85.8%.

As to `CC(C)C[C@@H](NC(=O)[C@@H](Cc1ccccc1)NC(=O)c1cnccn1)B1O[C@H]2[C@H](O)[C@@H](C(=O)NCCCC[C@@H]3NC(=O)[C@@H](Cc4ccccc4)NC(=O)[C@H](CC(=O)O)NC(=O)CNC(=O)[C@H](CCCN=C(N)N)NC3=O)O[C@@H](CN)[C@H]2O1`, the growth was -45.8% (active).
